{"source": "the supplement of paper PMC8047044", "data": [{"test_system": "Neuro-2a", "test": "neurite formation score, plate-normalized to DMSO control mean 5.04 (score (0-8 scale)); higher = more or longer neurites", "settings": "1 µM", "method": "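Neuro-2a mouse neuroblastoma cells in PLL-coated 96-well plates were pre-treated for 1 h in DMEM(+) with each kinase inhibitor at 1 µM, then switched to serum-free DMEM(-) with inhibitor to induce neurite outgrowth and fixed about 2-3 h later. Three blinded observers scored neurite formation from 0 (no neurites) to 8 (long neurites on almost all cells).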", "values": [{"smiles": "CC(C)(C)c1cc(C=C(C#N)C#N)cc(Br)c1O", "neurite formation score": 4.24}, {"smiles": "COC[C@H]1OC(=O)c2coc3c2[C@@]1(C)C1=C(C3=O)[C@@H]2CCC(=O)[C@@]2(C)C[C@H]1OC(C)=O", "note": "[Wortmannin]", "neurite formation score": 4.63}, {"smiles": "O=c1[nH]c2ccccc2n1C1CCN(Cc2ccc(-c3[nH]c4cc5ncnc5cc4nc3-c3ccccc3)cc2)CC1", "note": "[AKT inhibitor VIII]", "neurite formation score": 4.91}, {"smiles": "CC(C)(C)c1cc(C=C(C#N)C#N)cc(C(C)(C)C)c1O", "note": "[Tyrphostin 9]", "neurite formation score": 4.96}, {"smiles": "CCN1CCN(C(=O)Cc2ccc(Nc3ncc(F)c(Nc4ccc(C(=O)Nc5ccccc5Cl)cc4)n3)cc2)CC1", "note": "[Aurora A Inhibitor I]", "neurite formation score": 3.69}, {"smiles": "O=c1[nH]c2ccc(Cl)cc2c(N[C@@H]2CN3CCC2CC3)c1-c1nc2ccccc2[nH]1", "neurite formation score": 5.96}, {"smiles": "Cc1ccccc1-n1c(Cn2cnc3c(N)ncnc32)nc2cccc(C)c2c1=O", "neurite formation score": 5.21}, {"smiles": "COc1cc([C@@H]2c3cc4c(cc3[C@H](O)[C@H]3COC(=O)[C@@H]23)OCO4)cc(OC)c1OC", "neurite formation score": 4.24}, {"smiles": "COc1ccc2c(c[n+](C)c3c4cc5c(cc4ccc23)OCO5)c1OC", "note": "[Chelerythrine Chloride]", "neurite formation score": 4.57}, {"smiles": "COc1ccc(N(C(=O)Oc2c(C)cccc2C)c2ccnc(Nc3ccc(N4CCN(C)CC4)cc3)n2)c(OC)c1", "neurite formation score": 3.88}, {"smiles": "Cn1cc(C2=C(c3cn(C4CCN(Cc5ccccn5)CC4)c4ccccc34)C(=O)NC2=O)c2ccccc21", "neurite formation score": 3.91}, {"smiles": "N#CC(C#N)=Cc1ccc(O)c(O)c1", "neurite formation score": 4.91}]}]}
